Screens from PubChem BioAssay.
D1 antag = human D1 dopamine receptor antagonism; P21728; HEK293 TREx D1 cells, calcium flux, dopamine EC80; active compounds read low; activity change, negative = inhibition, % at 10 µM; actives 3.2% (n = 360,000); in the data active = activity change below about -30%; note: % is set by controls: 0 for no effect and ±100 for the full control effect
Target sequence (P21728 whole entry, looked up): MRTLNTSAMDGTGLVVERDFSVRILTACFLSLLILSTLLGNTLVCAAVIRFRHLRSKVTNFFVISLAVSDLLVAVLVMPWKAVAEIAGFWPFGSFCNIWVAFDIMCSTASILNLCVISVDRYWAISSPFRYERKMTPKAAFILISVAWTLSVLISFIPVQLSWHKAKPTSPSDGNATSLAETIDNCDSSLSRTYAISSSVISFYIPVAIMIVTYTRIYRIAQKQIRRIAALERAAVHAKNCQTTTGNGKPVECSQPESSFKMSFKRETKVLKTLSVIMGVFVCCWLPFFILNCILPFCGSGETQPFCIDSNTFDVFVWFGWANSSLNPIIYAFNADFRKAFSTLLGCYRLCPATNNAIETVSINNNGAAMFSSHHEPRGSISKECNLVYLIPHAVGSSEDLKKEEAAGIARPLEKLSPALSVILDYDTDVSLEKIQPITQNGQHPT
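Kinetic fluorescence of a calcium dye serves as the read-out. D1-expressing Hek293 Trex cells, induced overnight at 30 C, are exposed to compound for 180 s before an EC80 dopamine addition, then read 180 s further.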
TRHR enhancer = allosteric enhancers of human TRH receptor; P34981; TRHR cells, fluo-8 calcium fluorescence, EC20 TRH enhancement; enhancement, % at 2 µM; actives 0.66% (n = 360,000); AID 493056; in the data active = enhancement above about 30%; note: 0% is about no effect
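TRHR-expressing cells loaded with fluo-8 calcium dye were read kinetically (ex 480/em 530) during compound addition, then stimulated with an EC20 of TRH (10 nM final). Enhancement of the Gq-mediated intracellular calcium response was scored.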
GRP78 ERSR act = ER stress response induction in glioma; U87-MG GRP78 promoter luciferase reporter, 16 h; Potency, µM, for the others: top-dose activation, usual class: activators; actives 0.02% (n = 420,000); AID 602332; active = well fitted activation curve with a large enough effect; note: potency is the fitted concentration of half-maximal effect; series mostly up to about 76 µM; % of control where 0% means no effect; nearly all actives have a fitted effect of over 35% in size
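Stably transfected U87-MG glioma cells carrying a GRP78-based luciferase sensor; 16 h compound incubation. Luminescence end-point read 10 min after Bright-Glo addition at room temperature.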
D1 ag = human D1 receptor agonism | HEK293 T-REx D1 cells, calcium flux, agonist mode | activation, % at 2 µM | AID 504660 | actives 1% (n = 360,000); note: 0% is about no effect
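Inducible HEK293 T-REx D1 cells, force-coupled to calcium signalling, were plated at 4000 cells/well with tetracycline and held overnight at 30 C. After no-wash calcium dye loading, compound-evoked calcium rise over 180 s flagged agonists.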
D1 PAM = potentiators of human D1 dopamine receptor; P21728; actives 0.036% (n = 360,000); potentiation, % at 10 µM; HEK293 TREx D1 cells, calcium flux, dopamine EC20 potentiation; in the data active = potentiation above about 30%; note: 0% is about no effect
TRHR ag = activates the human TRH receptor | TRHR cells, calcium flux fluo-8, FDSS agonist mode | activation, % at 2 µM | actives 0.18% (n = 360,000) | AID 493084; note: 0% is about no effect
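Steps: seed TRHR cells overnight; add fluo-8 no-wash Ca dye, RT 30 min–1.5 h; record 10 s baseline; pin-transfer compounds; monitor fluorescence 1 cycle/s for the agonist window. Calcium increases flag candidate agonists.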
The depositor's hits bear a star; · = no result given. The list is not random: actives were taken first. Their share in the collection is about 4%. Cut-off read from the data, not from the text of the source, unless noted: active = activation above about 30%; inactive = the rest.

SMILES | D1 antag | TRHR enhancer | GRP78 ERSR act | D1 ag | D1 PAM | TRHR ag
O=C(COc1ccc(Cl)cc1Cl)NCC(=O)N/N=C/c1c[nH]c2ccccc12 | 4.8 | 35.0* | 1.1% | -0.1 | 6.7 | -0.2
Cc1cc(Cl)c(OCCOCCN2CCN(C)CC2)c(Br)c1 | 7.0 | -1.3 | -1.4% | 3.7 | -1.4 | 0.4
COc1ccc(S(=O)(=O)N2CCN(S(=O)(=O)c3ccc(OC)cc3)CC2)cc1 | -5.2 | -2.8 | · | -0.8 | 2.0 | -0.2
O=C(CSc1ccccc1Cl)NC1CCCc2ccccc21 (configuration not stated) | 11.1 | 20.3 | -2.9% | 1.6 | -4.9 | -0.4
S=C(NCCc1ccc(Cl)cc1)NC1CCCC1 | -4.3 | 8.2 | 3.3% | 11.1 | -16.1 | -0.3
COc1cc2c(cc1OC)CN(C(=O)c1cccc(S(=O)(=O)N3CCc4ccccc43)c1)CC2 | -33.9* | -4.0 | -1.0% | 4.8 | -4.5 | -0.9
CCc1cccc(NC(=O)Nc2ccc3c(c2)N(C)C(=O)c2ccccc2S3)c1 | -38.9* | -1.8 | -1.7% | -0.8 | 1.2 | 0.3
CC(C)(C)n1ncc2c(=O)n(CC(=O)N3CCCC3)cnc21 | 3.7 | 2.8 | -2.7% | 6.8 | -1.7 | 0.8
Oc1ccccc1/C=N/NC(=S)NCCc1ccccc1 | -6.3 | 1.4 | 1.3% | 3.9 | -8.7 | -0.2
N#C/C(=C/c1cn(-c2ccccc2)nc1-c1cccc(S(=O)(=O)N2CCOCC2)c1)C(=O)NCc1ccco1 | -1.6 | -3.2 | -2.1% | 3.9 | -6.5 | 0.2
Cc1ccc(C(=O)NC(=S)N2CCN(c3ccccc3F)CC2)cc1 | -42.3* | -4.1 | 8.4% | 1.3 | -4.0 | -0.4
Cc1ccc(CN=c2c([N+](=O)[O-])nn(-c3cccc(Cl)c3)n2O)cc1 | -33.6* | -0.7 | -4.3% | 3.6 | -5.0 | -1.3
O=C(CSc1nnnn1-c1cccc2c1CCCC2)N1CCOCC1 | -8.1 | 25.2 | -4.9% | 69.8* | 4.8 | -1.0
Clc1ccc(OCCSc2ncccn2)c(Br)c1 | -2.0 | -1.6 | -2.4% | 2.7 | -5.7 | -0.4
COc1c(C(=O)Nc2ccc(CN3CCOCC3)cc2)cc2ccccc2c1Br | -30.7* | -6.3 | -4.4% | 13.0 | -2.4 | 1.5
O=C(Nc1cccs1)N1CCN(c2ncccn2)CC1 | -4.5 | 2.0 | -5.6% | 1.3 | 0.6 | 1.0
O=C(COc1ccc(S(=O)(=O)NC2CCCCC2)cc1)NC1CCCC1 | -42.9* | 0.9 | 0.2% | 4.4 | -2.2 | -1.0
Cc1ccc(-c2cc(C(=O)N3CCN(c4ccccc4O)CC3)c3ccccc3n2)o1 | 13.0 | -0.8 | 4.4% | 3.4 | 0.6 | -0.3
CN1CCN(C2=Nc3cc(F)ccc3Cc3ccccc32)CC1 | -84.5* | 1.1 | -5.1% | 8.5 | -3.1 | 0.1
CCn1c(Cc2ccccc2)nnc1SCC(=O)Nc1ccccc1F | 0.0 | 2.1 | -1.6% | 0.5 | 5.2 | 0.4
CCCn1c(N2CCN(C)CC2)nc2c1c(=O)[nH]c(=O)n2C | -30.6* | -0.6 | 2.0% | 1.5 | -10.1 | 0.3
O=C(N/N=C/c1c(O)ccc2ccccc12)c1cccc(C(F)(F)F)c1 | -31.4* | 13.6 | -6.1% | 162.0* | 9.2 | 98.7*
C#CCOCCOCCOCCNc1nc(N2CCN(C(=O)CCCCCCCCCCNC(=O)Cn3cc(C[C@@H](C)O)nn3)CC2)nc(N2CCN(C(=O)CCCCCCCCCCNC(=O)[C@@H](CCC(=O)O)n3cc(CCCCCN)nn3)CC2)n1 | 4.6 | 2.1 | -3.2% | 32.1* | -0.6 | 0.4
CCCCOc1ccccc1C1CC(=O)NC2=C1C(=O)CCC2 (configuration not stated) | -48.1* | 10.8 | -3.6% | 14.7 | -5.3 | 5.2
Fc1ccc(CNC(=S)Nc2ccc(OC(F)F)cc2)cc1 | -42.3* | -4.8 | -2.8% | 25.5 | -6.9 | 1.8
CC(/C=N/NC(=O)c1n[nH]c2c1CCC2)=C\c1ccccc1 | -78.9* | -1.1 | -5.2% | 4.3 | -0.6 | -0.6
COc1ccc([N+](=O)[O-])cc1Nc1c2ccccc2nc2ccccc12 | -40.9* | -7.5 | -7.8% | 0.5 | -9.6 | -0.5
